Tests used:
Experiment in all cases: log2 ratio of Biotin-Ahx-Ub-VS probe labelling (fragment/DMSO); higher = less target engagement (more negative = stronger competition), active = hit call of the paper (q ≤ 0.05, log2 ratio ≤ -1)
Details in all cases: compound concentration: 200 uM; treatment time: 3 h
USP19 = target: T1, USP19 (UniProt O94966)
T1 sequence (whole entry): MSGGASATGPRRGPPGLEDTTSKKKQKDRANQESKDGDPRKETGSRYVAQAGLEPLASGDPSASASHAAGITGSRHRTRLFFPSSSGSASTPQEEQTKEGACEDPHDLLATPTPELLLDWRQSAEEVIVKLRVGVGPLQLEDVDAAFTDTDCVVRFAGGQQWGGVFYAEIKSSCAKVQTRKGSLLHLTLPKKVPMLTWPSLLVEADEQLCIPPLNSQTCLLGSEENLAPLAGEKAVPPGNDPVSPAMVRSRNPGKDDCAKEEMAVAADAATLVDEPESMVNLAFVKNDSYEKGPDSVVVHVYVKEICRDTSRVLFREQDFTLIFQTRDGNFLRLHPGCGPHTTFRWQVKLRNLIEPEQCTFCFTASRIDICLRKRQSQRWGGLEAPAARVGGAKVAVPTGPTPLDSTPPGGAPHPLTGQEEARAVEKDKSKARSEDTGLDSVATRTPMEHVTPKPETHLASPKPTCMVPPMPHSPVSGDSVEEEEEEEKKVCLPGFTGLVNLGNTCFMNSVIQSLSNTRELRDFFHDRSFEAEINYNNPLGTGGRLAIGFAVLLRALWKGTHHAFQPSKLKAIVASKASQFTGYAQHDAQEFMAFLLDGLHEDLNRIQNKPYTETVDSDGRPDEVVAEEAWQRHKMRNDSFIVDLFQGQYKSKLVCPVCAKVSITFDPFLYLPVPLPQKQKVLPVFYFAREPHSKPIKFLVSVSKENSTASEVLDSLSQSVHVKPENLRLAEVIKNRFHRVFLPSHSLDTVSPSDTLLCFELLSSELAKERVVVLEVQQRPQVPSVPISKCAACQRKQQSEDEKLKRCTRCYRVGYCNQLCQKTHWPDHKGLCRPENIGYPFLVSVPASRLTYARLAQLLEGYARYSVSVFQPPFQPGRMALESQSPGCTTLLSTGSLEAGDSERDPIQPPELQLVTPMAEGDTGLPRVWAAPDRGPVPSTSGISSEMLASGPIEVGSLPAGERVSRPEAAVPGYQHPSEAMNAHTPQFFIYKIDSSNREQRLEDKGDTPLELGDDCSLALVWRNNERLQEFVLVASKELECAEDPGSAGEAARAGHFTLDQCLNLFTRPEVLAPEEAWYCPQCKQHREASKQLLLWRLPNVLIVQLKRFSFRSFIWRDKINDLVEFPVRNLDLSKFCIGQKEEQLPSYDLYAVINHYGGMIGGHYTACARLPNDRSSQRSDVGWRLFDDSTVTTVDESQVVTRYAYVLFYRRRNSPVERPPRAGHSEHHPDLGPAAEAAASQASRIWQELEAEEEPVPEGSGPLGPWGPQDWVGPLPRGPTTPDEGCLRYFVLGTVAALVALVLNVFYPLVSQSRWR
Procedure, shortened: (§1)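 Each value is an average log2 ratio of fragment to vehicle, tested by unpaired t-test. The underlying Spectronaut label-free quantities were global-median-normalised, and only proteins with ≥2 unique peptides were included. Triplicate HEK293T lysate samples (495 µg) were exposed to fragment at 200 µM or vehicle for 3 h, then to Biotin-Ahx-Ub-VS at 0.5 µM final for 1 h, before NeutrAvidin enrichment of labelled DUBs, LysC and trypsin digestion, and diaPASEF LC-MS/MS.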

USP22 = target: T2, USP22 (UniProt Q9UPT9)
T2 sequence (whole entry): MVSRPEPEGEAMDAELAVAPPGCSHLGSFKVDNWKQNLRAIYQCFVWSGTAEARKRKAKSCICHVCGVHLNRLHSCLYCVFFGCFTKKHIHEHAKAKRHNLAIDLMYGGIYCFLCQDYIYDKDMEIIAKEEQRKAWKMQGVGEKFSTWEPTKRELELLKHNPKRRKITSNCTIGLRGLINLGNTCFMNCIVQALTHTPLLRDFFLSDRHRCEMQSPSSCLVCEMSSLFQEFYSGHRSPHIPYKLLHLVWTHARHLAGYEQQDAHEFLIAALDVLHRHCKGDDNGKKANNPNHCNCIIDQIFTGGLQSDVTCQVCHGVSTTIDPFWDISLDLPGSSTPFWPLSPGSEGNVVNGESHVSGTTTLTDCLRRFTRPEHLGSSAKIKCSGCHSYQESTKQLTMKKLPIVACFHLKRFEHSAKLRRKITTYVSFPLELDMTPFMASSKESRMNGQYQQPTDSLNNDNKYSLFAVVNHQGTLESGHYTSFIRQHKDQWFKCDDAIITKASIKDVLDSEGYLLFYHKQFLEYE
Procedure, shortened: as §1

USP24 = USP24 (UniProt Q9UPU5)
Procedure, shortened: as §1

USP25 = target: T3, USP25 (UniProt Q9UHP3)
T3 sequence (whole entry): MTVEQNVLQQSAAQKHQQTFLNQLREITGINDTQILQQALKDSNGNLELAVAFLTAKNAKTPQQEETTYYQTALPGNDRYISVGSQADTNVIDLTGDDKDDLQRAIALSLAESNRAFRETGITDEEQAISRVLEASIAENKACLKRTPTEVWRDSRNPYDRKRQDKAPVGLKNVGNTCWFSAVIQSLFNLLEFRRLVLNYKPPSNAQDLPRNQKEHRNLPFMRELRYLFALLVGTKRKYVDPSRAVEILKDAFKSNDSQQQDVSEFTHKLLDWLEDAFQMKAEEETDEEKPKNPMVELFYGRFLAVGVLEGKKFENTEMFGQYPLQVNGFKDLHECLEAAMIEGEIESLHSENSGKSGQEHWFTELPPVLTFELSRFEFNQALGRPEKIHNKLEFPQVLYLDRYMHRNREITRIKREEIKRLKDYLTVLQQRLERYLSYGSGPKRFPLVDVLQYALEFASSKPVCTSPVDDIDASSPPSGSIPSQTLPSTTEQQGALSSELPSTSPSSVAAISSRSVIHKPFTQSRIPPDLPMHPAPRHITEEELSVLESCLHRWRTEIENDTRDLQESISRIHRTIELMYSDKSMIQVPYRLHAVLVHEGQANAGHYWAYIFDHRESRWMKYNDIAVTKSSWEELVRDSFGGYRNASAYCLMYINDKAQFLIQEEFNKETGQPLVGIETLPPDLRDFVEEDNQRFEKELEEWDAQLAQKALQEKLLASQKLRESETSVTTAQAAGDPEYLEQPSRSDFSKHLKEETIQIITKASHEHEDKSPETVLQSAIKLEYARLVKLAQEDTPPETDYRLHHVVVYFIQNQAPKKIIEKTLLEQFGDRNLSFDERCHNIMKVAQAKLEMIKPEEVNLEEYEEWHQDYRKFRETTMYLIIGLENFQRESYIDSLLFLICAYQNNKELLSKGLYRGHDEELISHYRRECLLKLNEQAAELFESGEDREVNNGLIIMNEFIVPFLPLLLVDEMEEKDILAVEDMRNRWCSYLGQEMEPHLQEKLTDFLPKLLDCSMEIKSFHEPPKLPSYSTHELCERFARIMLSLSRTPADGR
Procedure, shortened: as §1

USP28 = target: T4, USP28 (UniProt Q96RU2)
T4 sequence (whole entry): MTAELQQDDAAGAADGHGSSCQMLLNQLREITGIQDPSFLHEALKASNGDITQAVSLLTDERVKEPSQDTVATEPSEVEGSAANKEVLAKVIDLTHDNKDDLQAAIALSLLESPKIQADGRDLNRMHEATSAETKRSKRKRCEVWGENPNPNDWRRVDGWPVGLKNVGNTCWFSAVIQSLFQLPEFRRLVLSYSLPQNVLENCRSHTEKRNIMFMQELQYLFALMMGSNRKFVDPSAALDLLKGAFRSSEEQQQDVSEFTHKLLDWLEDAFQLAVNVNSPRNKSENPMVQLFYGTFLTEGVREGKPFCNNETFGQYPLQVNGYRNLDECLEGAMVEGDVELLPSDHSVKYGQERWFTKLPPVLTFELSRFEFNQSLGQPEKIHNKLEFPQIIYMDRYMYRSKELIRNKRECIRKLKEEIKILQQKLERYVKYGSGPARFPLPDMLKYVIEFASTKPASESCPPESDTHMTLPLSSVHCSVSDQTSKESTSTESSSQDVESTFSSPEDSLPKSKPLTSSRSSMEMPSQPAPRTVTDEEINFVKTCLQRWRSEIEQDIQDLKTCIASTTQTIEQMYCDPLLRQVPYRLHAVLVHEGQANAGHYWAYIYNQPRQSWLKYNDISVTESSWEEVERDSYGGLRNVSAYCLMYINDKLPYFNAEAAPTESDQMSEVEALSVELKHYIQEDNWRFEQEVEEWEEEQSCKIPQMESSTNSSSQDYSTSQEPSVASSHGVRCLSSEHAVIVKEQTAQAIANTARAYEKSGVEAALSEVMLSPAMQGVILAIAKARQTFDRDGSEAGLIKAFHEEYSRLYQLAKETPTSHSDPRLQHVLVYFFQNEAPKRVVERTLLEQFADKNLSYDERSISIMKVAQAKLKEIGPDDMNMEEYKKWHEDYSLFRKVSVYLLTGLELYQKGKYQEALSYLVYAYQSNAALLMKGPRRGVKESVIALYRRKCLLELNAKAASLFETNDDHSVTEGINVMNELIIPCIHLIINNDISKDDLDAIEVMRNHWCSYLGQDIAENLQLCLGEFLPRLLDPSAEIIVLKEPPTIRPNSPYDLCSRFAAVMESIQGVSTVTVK
Procedure, shortened: as §1

Measured: log2 ratio of Biotin-Ahx-Ub-VS probe labelling

Sequence of USP24 (Q9UPU5 whole entry): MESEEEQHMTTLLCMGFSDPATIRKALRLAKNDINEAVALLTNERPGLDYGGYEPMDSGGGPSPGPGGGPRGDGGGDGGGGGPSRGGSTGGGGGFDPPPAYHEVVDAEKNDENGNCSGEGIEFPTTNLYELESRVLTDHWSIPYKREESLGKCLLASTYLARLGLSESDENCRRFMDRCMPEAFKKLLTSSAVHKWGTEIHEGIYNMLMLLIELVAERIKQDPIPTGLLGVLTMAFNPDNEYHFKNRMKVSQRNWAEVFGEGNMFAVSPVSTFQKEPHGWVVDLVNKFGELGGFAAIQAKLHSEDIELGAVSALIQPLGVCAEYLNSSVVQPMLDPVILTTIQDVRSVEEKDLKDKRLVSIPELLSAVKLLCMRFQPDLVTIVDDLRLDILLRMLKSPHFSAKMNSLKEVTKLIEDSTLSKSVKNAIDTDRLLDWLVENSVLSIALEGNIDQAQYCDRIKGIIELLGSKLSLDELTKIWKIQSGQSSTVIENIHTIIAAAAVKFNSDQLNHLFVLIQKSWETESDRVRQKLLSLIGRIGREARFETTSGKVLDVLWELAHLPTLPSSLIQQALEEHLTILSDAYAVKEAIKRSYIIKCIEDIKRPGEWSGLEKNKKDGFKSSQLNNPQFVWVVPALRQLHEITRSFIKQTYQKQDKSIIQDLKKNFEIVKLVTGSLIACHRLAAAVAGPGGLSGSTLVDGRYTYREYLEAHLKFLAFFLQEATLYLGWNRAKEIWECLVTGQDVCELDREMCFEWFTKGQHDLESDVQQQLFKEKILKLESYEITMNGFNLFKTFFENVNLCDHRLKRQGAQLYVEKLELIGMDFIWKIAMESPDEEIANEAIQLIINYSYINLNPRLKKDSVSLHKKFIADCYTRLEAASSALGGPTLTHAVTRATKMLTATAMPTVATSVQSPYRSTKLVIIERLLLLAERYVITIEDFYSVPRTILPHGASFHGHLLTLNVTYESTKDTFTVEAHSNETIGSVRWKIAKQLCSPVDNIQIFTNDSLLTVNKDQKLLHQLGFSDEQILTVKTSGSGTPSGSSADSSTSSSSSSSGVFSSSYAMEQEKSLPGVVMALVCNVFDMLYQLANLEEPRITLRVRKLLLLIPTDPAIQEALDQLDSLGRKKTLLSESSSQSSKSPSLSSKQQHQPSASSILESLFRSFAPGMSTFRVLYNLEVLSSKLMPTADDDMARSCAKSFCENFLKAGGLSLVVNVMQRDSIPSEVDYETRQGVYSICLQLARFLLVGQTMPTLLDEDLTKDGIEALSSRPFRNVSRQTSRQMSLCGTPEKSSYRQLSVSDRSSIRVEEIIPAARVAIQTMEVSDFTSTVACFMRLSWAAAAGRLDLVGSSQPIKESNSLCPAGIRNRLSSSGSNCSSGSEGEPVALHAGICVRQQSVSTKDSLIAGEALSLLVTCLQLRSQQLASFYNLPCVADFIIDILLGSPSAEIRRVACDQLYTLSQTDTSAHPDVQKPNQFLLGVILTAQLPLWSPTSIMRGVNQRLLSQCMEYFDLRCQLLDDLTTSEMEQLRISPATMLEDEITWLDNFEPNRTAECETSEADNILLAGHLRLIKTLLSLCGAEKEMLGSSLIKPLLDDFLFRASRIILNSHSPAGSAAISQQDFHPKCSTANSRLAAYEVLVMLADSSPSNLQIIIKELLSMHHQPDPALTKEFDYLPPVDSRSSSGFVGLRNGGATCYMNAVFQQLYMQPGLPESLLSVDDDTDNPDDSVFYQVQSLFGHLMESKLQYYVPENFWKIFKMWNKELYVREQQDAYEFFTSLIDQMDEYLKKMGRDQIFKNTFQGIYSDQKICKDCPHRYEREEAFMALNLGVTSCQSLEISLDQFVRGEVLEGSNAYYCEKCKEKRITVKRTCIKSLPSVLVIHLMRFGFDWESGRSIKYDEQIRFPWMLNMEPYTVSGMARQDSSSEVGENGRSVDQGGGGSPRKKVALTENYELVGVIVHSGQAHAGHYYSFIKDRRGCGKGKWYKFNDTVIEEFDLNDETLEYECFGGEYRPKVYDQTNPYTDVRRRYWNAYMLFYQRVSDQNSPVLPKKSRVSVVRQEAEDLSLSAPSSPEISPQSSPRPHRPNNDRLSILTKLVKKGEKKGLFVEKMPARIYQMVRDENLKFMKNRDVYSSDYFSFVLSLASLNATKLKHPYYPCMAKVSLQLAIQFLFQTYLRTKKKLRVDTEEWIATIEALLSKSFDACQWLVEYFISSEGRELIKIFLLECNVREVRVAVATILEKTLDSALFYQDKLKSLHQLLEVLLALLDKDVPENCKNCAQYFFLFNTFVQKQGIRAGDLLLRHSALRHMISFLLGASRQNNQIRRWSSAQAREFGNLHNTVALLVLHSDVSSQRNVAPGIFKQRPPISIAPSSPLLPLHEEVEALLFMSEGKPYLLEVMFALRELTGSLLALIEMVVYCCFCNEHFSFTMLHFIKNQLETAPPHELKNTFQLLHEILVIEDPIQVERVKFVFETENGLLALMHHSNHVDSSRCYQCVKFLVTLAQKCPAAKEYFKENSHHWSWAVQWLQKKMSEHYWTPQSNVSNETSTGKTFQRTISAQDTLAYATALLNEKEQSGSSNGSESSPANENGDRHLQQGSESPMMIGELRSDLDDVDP

O=C(CCl)N1CCC(c2nc3ccccc3o2)CC1
inactive: USP19 -0.537 | USP22 -0.0192 | USP24 -0.503 | USP25 -0.466 | USP28 -0.736
